# Assay results taken from paper PMC11006913.
# Residue numbers refer to the chain shown, from its start.
# What was measured:
# Assay in all cases: PBM; 200 nM protein, PBS
# Conditions in all cases: dsDNA, one strand shown
# [1] = biological target: HOXB4 (Homo sapiens, UniProt P17483 148-234)
# [2] = biological target: T1, VENTX (Homo sapiens, UniProt O95231 78-163, R121Q)
# T1 sequence: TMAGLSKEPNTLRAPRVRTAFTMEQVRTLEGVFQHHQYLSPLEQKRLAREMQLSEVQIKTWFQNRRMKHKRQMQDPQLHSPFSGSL
# [3] = biological target: HOXA4 (Homo sapiens, UniProt Q00056 201-287, W262R)
# HOXA4 (Homo sapiens, UniProt Q00056 201-287, W262R), sequence (Q00056 201-287 W262R): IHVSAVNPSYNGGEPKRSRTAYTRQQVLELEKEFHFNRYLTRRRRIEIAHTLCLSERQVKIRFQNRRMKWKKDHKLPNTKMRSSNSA
# [4] = biological target: PRRX1 (Homo sapiens, UniProt P54821 80-166, F113S)
# PRRX1 (Homo sapiens, UniProt P54821 80-166, F113S), sequence (P54821 80-166 F113S): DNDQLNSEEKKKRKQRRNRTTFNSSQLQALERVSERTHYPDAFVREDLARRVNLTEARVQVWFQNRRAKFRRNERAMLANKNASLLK
# [5] = biological target: T2, VENTX (Homo sapiens, UniProt O95231 78-163, Y115F)
# T2 sequence: T1 sequence with Y38F, Q44R
# [6] = biological target: HOXB6 (Homo sapiens, UniProt P17509 132-218, K202E)
# HOXB6, sequence (P17509 132-218 K202E): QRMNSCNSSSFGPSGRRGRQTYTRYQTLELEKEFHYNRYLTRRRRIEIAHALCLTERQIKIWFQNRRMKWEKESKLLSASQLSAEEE
# [7] = biological target: HOXA2 (Homo sapiens, UniProt O43364 129-215, R185T)
# HOXA2, sequence (O43364 129-215 R185T): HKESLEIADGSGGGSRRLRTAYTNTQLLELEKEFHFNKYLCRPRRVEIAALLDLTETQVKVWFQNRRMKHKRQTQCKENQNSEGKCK
# [8] = biological target: HOXA4 (Homo sapiens, UniProt Q00056 201-287, R217L)
# HOXA4 (Homo sapiens, UniProt Q00056 201-287, R217L), sequence (Q00056 201-287 R217L): as the sequence (Q00056 201-287 W262R) above, with R17L, R62W counted along it
# [9] = biological target: HOXB4 (Homo sapiens, UniProt P17483 148-234, V174I)
# HOXB4 (Homo sapiens, UniProt P17483 148-234, V174I), sequence (P17483 148-234 V174I): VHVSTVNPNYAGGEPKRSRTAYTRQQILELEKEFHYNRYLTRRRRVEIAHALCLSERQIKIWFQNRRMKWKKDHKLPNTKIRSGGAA
# [10] = biological target: MSX2 (Homo sapiens, UniProt P35548 130-214, R199I)
# MSX2 (Homo sapiens, UniProt P35548 130-214, R199I), sequence (P35548 130-214 R199I): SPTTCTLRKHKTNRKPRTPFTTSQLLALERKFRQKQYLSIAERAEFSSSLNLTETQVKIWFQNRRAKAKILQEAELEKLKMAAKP
# [11] = biological target: T3, PAX4 (Homo sapiens, UniProt O43316 9-242, R200Q)
# T3 sequence: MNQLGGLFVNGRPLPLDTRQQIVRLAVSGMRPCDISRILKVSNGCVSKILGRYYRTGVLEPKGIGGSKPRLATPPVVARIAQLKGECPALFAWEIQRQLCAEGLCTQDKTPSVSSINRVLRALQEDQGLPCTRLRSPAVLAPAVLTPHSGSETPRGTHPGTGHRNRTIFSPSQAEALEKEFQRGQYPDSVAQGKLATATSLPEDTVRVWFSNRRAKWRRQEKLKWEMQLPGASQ
# [12] = biological target: T4, PAX4 (Homo sapiens, UniProt O43316 9-242, F177V)
# T4 sequence: T3 sequence with F169V, Q192R
# [13] = biological target: HOXA4 (Homo sapiens, UniProt Q00056 201-287)
# HOXA4 (Homo sapiens, UniProt Q00056 201-287), sequence (Q00056 201-287): as the sequence (Q00056 201-287 W262R) above, with R62W counted along it
# [14] = biological target: MSX2 (Homo sapiens, UniProt P35548 130-214)
# MSX2 (Homo sapiens, UniProt P35548 130-214), sequence (P35548 130-214): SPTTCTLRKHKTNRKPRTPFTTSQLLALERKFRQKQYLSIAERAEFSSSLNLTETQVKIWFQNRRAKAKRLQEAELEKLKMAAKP
# [15] = biological target: T5, PAX4 (Homo sapiens, UniProt O43316 9-242, F177Y)
# T5 sequence: T3 sequence with F169Y, Q192R
# [16] = biological target: MSX2 (Homo sapiens, UniProt P35548 130-214, F161Y)
# MSX2 (Homo sapiens, UniProt P35548 130-214, F161Y), sequence (P35548 130-214 F161Y): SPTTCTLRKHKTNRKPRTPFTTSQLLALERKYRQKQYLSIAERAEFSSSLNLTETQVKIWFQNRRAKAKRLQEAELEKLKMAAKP
# [17] = biological target: VAX1 (Homo sapiens, UniProt Q5SQQ9 86-172, T142I)
# VAX1 (Homo sapiens, UniProt Q5SQQ9 86-172, T142I), sequence (Q5SQQ9 86-172 T142I): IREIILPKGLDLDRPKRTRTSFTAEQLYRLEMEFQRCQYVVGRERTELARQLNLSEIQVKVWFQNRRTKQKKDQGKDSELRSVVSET
# [18] = biological target: HOXA4 (Homo sapiens, UniProt Q00056 201-287, W262F)
# HOXA4 (Homo sapiens, UniProt Q00056 201-287, W262F), sequence (Q00056 201-287 W262F): as the sequence (Q00056 201-287 W262R) above, with R62F counted along it
# [19] = biological target: PRRX1 (Homo sapiens, UniProt P54821 80-166)
# PRRX1 (Homo sapiens, UniProt P54821 80-166), sequence (P54821 80-166): as the sequence (P54821 80-166 F113S) above, with S34F counted along it
# [20] = biological target: VAX1 (Homo sapiens, UniProt Q5SQQ9 86-172, K157R)
# VAX1 (Homo sapiens, UniProt Q5SQQ9 86-172, K157R), sequence (Q5SQQ9 86-172 K157R): as the sequence (Q5SQQ9 86-172 T142I) above, with I57T, K72R counted along it
# HOXB4 (Homo sapiens, UniProt P17483 148-234), sequence (P17483 148-234): as the sequence (P17483 148-234 V174I) above, with I27V counted along it
Sequence,binding signal [1],binding signal [2],binding signal [3],binding signal [4],binding signal [5],binding signal [6],binding signal [7],binding signal [8],binding signal [9],binding signal [10],binding signal [11],binding signal [12],binding signal [13],binding signal [14],binding signal [15],binding signal [16],binding signal [17],binding signal [18],binding signal [19],binding signal [20]
TAATTACA,"13.6 upbm affinity estimate (log intensity, higher = more binding, comparable within an allelic series)","12.2 upbm affinity estimate (log intensity, higher = more binding, comparable within an allelic series)","10.8 upbm affinity estimate (log intensity, higher = more binding, comparable within an allelic series)","11.6 upbm affinity estimate (log intensity, higher = more binding, comparable within an allelic series)","12.2 upbm affinity estimate (log intensity, higher = more binding, comparable within an allelic series)","10.2 upbm affinity estimate (log intensity, higher = more binding, comparable within an allelic series)","13.9 upbm affinity estimate (log intensity, higher = more binding, comparable within an allelic series)","12.9 upbm affinity estimate (log intensity, higher = more binding, comparable within an allelic series)","14.4 upbm affinity estimate (log intensity, higher = more binding, comparable within an allelic series)","13.1 upbm affinity estimate (log intensity, higher = more binding, comparable within an allelic series)","12.3 upbm affinity estimate (log intensity, higher = more binding, comparable within an allelic series)","10.8 upbm affinity estimate (log intensity, higher = more binding, comparable within an allelic series)","14.2 upbm affinity estimate (log intensity, higher = more binding, comparable within an allelic series)","14.1 upbm affinity estimate (log intensity, higher = more binding, comparable within an allelic series)","11.2 upbm affinity estimate (log intensity, higher = more binding, comparable within an allelic series)","13.7 upbm affinity estimate (log intensity, higher = more binding, comparable within an allelic series)","13.6 upbm affinity estimate (log intensity, higher = more binding, comparable within an allelic series)","12.3 upbm affinity estimate (log intensity, higher = more binding, comparable within an allelic series)","13.5 upbm affinity estimate (log intensity, higher = more binding, comparable within an allelic series)","13.6 upbm affinity estimate (log intensity, higher = more binding, comparable within an allelic series)"
AATTAATA,"13.2 upbm affinity estimate (log intensity, higher = more binding, comparable within an allelic series)","11.9 upbm affinity estimate (log intensity, higher = more binding, comparable within an allelic series)","10.8 upbm affinity estimate (log intensity, higher = more binding, comparable within an allelic series)","11.4 upbm affinity estimate (log intensity, higher = more binding, comparable within an allelic series)","11.6 upbm affinity estimate (log intensity, higher = more binding, comparable within an allelic series)","10.2 upbm affinity estimate (log intensity, higher = more binding, comparable within an allelic series)","12.6 upbm affinity estimate (log intensity, higher = more binding, comparable within an allelic series)","12.3 upbm affinity estimate (log intensity, higher = more binding, comparable within an allelic series)","13.9 upbm affinity estimate (log intensity, higher = more binding, comparable within an allelic series)","12.5 upbm affinity estimate (log intensity, higher = more binding, comparable within an allelic series)","12.3 upbm affinity estimate (log intensity, higher = more binding, comparable within an allelic series)","10.8 upbm affinity estimate (log intensity, higher = more binding, comparable within an allelic series)","13.8 upbm affinity estimate (log intensity, higher = more binding, comparable within an allelic series)","13.5 upbm affinity estimate (log intensity, higher = more binding, comparable within an allelic series)","11.2 upbm affinity estimate (log intensity, higher = more binding, comparable within an allelic series)","13.2 upbm affinity estimate (log intensity, higher = more binding, comparable within an allelic series)","12.8 upbm affinity estimate (log intensity, higher = more binding, comparable within an allelic series)","11.8 upbm affinity estimate (log intensity, higher = more binding, comparable within an allelic series)","13.4 upbm affinity estimate (log intensity, higher = more binding, comparable within an allelic series)","12.5 upbm affinity estimate (log intensity, higher = more binding, comparable within an allelic series)"
GCTAATTA,"13.6 upbm affinity estimate (log intensity, higher = more binding, comparable within an allelic series)","13 upbm affinity estimate (log intensity, higher = more binding, comparable within an allelic series)","10.8 upbm affinity estimate (log intensity, higher = more binding, comparable within an allelic series)","12 upbm affinity estimate (log intensity, higher = more binding, comparable within an allelic series)","12.8 upbm affinity estimate (log intensity, higher = more binding, comparable within an allelic series)","10.1 upbm affinity estimate (log intensity, higher = more binding, comparable within an allelic series)","14.2 upbm affinity estimate (log intensity, higher = more binding, comparable within an allelic series)","13 upbm affinity estimate (log intensity, higher = more binding, comparable within an allelic series)","14.3 upbm affinity estimate (log intensity, higher = more binding, comparable within an allelic series)","13.5 upbm affinity estimate (log intensity, higher = more binding, comparable within an allelic series)","12.9 upbm affinity estimate (log intensity, higher = more binding, comparable within an allelic series)","10.9 upbm affinity estimate (log intensity, higher = more binding, comparable within an allelic series)","14.3 upbm affinity estimate (log intensity, higher = more binding, comparable within an allelic series)","14.3 upbm affinity estimate (log intensity, higher = more binding, comparable within an allelic series)","11.4 upbm affinity estimate (log intensity, higher = more binding, comparable within an allelic series)","13.8 upbm affinity estimate (log intensity, higher = more binding, comparable within an allelic series)","14.1 upbm affinity estimate (log intensity, higher = more binding, comparable within an allelic series)","13 upbm affinity estimate (log intensity, higher = more binding, comparable within an allelic series)","13.7 upbm affinity estimate (log intensity, higher = more binding, comparable within an allelic series)","14.2 upbm affinity estimate (log intensity, higher = more binding, comparable within an allelic series)"
GTAATTAC,"13.7 upbm affinity estimate (log intensity, higher = more binding, comparable within an allelic series)","12.4 upbm affinity estimate (log intensity, higher = more binding, comparable within an allelic series)","10.8 upbm affinity estimate (log intensity, higher = more binding, comparable within an allelic series)","11.5 upbm affinity estimate (log intensity, higher = more binding, comparable within an allelic series)","12.4 upbm affinity estimate (log intensity, higher = more binding, comparable within an allelic series)","10.4 upbm affinity estimate (log intensity, higher = more binding, comparable within an allelic series)","14.1 upbm affinity estimate (log intensity, higher = more binding, comparable within an allelic series)","13.2 upbm affinity estimate (log intensity, higher = more binding, comparable within an allelic series)","14.4 upbm affinity estimate (log intensity, higher = more binding, comparable within an allelic series)","13.2 upbm affinity estimate (log intensity, higher = more binding, comparable within an allelic series)","12.5 upbm affinity estimate (log intensity, higher = more binding, comparable within an allelic series)","10.6 upbm affinity estimate (log intensity, higher = more binding, comparable within an allelic series)","14.3 upbm affinity estimate (log intensity, higher = more binding, comparable within an allelic series)","14.2 upbm affinity estimate (log intensity, higher = more binding, comparable within an allelic series)","11.1 upbm affinity estimate (log intensity, higher = more binding, comparable within an allelic series)","13.9 upbm affinity estimate (log intensity, higher = more binding, comparable within an allelic series)","13.9 upbm affinity estimate (log intensity, higher = more binding, comparable within an allelic series)","12.5 upbm affinity estimate (log intensity, higher = more binding, comparable within an allelic series)","13.5 upbm affinity estimate (log intensity, higher = more binding, comparable within an allelic series)","13.9 upbm affinity estimate (log intensity, higher = more binding, comparable within an allelic series)"
